# Source: PubChem (National Center for Advancing Translational Sciences (NCATS))
# KB-V1 MDR tox – kills drug-selected multidrug resistant KB-V1 cells | Potency, µM (series often up to 46.1 µM), usual class: cytotoxic | AID 1347076 | KB-V1 MDR cells viability, CellTiter-Glo, 72 h | 3.4% of 400,000 active; also: % is scaled to controls: 0 for no effect and ±100 for the full control effect; nearly all actives have a fitted effect of over 60% in size
#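 Drug-selected KB-V1 cells, grown in DMEM lacking phenol red with 10% FBS, receive compound titrations; after three days at 37 degrees C, surviving cell ATP is quantified by CellTiter-Glo luminescence and responses normalized and curve-fitted.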
# MCF10A rereplic – DNA re-replication induction in MCF 10a cells; MCF 10A DNA re-replication, Hoechst nuclear intensity, 48 h; Potency, µM (highest dose often 46.1 µM), for the others: top-dose activity, positive = re-replication, most hits filed as activators; 2.9% of 350,000 active; also: % of control where 0% means no effect; nearly all actives have a fitted effect of over 50% in size
# RGS4 inh – inhibitors of human regulator of G protein signaling 4; Transcreener GDP fluorescence polarization, RGS4-accelerated GTP hydrolysis; Potency, µM (doses to about 114 µM), for the others: at the top dose activity change, negative = inhibition, most hits filed as inhibitors; 0.039% of 390,000 active; also: % is scaled to controls: 0 for no effect and ±100 for the full control effect; nearly all actives have a fitted effect of over 75% in size
# Target sequence (P49798 whole entry, looked up): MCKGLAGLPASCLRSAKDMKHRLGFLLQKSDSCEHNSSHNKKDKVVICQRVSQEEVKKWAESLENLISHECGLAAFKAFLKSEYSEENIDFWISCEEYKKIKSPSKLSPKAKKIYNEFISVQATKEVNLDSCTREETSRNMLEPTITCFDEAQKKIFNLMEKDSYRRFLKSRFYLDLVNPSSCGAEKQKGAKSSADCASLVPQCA
#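 MLSMR compounds (23 nl, pin-transferred) preincubated 10 min at room temperature with a 500nM (2x) first reagent, then RGS4 at 900nM (2x) plus Transcreener GDP mix added; fluorescence polarization (620/688 nm) read before and after 90 min at 30 °C.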
# TSG101-PTAP inh – blocks PTAP/TSG101 interaction to inhibit HIV-1 budding; Fluorescence polarization, FITC-PTAP peptide / Tsg101 binding; Potency, µM (series often up to 115 µM), without a hit: top-dose activity change, negative = inhibition, actives largely listed as inhibitors; AID 493005; 340,000 tested, under 10 active; active = well fitted inhibition curve with a large enough effect in the main read-out, with a control signal flat, not every such curve was filed as active; inconclusive = small, poorly fitted or top-dose-only effect, or effect the other way, or a change in a side signal; inactive = no such curve, though single readings can be large or run the other way; also: % of control where 0% means no effect
# Target sequence (Q99816 whole entry, looked up): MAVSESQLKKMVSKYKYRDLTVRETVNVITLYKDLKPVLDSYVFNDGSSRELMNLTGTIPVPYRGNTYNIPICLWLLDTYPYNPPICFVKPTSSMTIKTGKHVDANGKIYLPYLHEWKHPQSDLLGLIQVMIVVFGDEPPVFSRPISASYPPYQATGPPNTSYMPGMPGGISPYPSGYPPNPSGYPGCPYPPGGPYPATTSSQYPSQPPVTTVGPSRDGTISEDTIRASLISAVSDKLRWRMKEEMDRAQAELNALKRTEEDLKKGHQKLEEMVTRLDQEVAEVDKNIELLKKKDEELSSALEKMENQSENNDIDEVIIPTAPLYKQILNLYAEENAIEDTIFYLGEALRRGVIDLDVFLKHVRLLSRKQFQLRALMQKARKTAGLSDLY
#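 Compounds were pin-transferred onto Tsg101 binding domain (10 uM final) in HEPES pH 7.5 buffer, then FITC-PTAP peptide was added at 50 nM final. After 20 min at RT, polarization reported peptide displacement across a qHTS concentration series.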
# SW480 rerep – inducers of DNA re-replication in SW480 colon cancer cells; 1.8% of 340,000 active; Potency, µM (doses to about 46.1 µM), for inactives: at the highest dose re-replication activation, actives largely listed as activators; SW480 DNA re-replication, Hoechst DNA content imaging, 48 h; also: % of control where 0% means no effect; nearly all actives have a fitted effect of over 55% in size
#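 First, 250 cells per well were seeded. Next, compound or vehicle (23 nL) was pinned in, plates sat 48 hr at 37 C. Finally Hoechst was added for 40 min before fluorescence scanning.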
# KB-3-1 cytotox – kills parental KB-3-1 adenocarcinoma cells. Potency, µM (doses to about 46.1 µM), most hits filed as cytotoxic. 1.4% of 400,000 active. KB-3-1 viability, CellTiter-Glo ATP luminescence, 72 h; also: % is scaled to controls: 0 for no effect and ±100 for the full control effect; nearly all actives have a fitted effect of over 60% in size
#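 Parental KB-3-1 viability, qHTS format: 72 h compound exposure, 37 °C; CellTiter-Glo; media-only wells and DMSO plates as controls; concentration-effect fits on corrected data.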
# The depositor's hits bear a star; i = inactive; ? = inconclusive; nt = no result shown; [ ] = another dose, or the depositor's remark. The list is not random: actives were taken first. Their share in the collection is about 6.6%. Unless noted, calls follow the shape of the dose curve; as a rule, active = well fitted curve in the direction sought with a large enough effect; inconclusive = small, poorly fitted or top-dose-only effect, or another doubt; inactive = no such curve, though single readings can be large; an effect the other way counts as inactive or inconclusive. Potency is read from the fitted curve at half-maximal effect.
SMILES,KB-V1 MDR tox,MCF10A rereplic,RGS4 inh,TSG101-PTAP inh,SW480 rerep,KB-3-1 cytotox
COc1cc(/C=N/N=C2\CC3CCC2(C)C3(C)C)ccc1O (stereo not given),i,?,-3%,-5%,1%,i
COc1cc(CN(CC2CCCO2)C(=O)c2ccc(F)cc2)cc(OC)c1OC (stereo not given),nt,nt,4%,nt,nt,nt
Cc1ccccc1Oc1cc(NC(=O)CCCn2nc(C)c([N+](=O)[O-])c2C)cc([N+](=O)[O-])c1,3.3µM*,2%,2%,1%,23%,i
CCNC(=O)c1c(NC(=O)c2nc(SC)ncc2Cl)sc2c1CCCC2,i,nt,nt,nt,nt,?
Cc1ccc(C(=O)Cn2c3c(sc2=N)CCCC3)cc1,nt,nt,i,nt,nt,nt
CCOC(=O)c1ccc(NC(=O)C2CCN(S(=O)(=O)Cc3ccccc3)CC2)cc1,i,nt,19%,nt,nt,i
Cc1cccc(Cn2c(O)c(N=NC(=S)Nc3ccccc3F)c3ccccc32)c1,?,-6%,-10%[56.9 µM],-2%,-96%,?
CC(=O)Nc1nonc1-c1nnc(SCc2ccccc2Cl)n1C,i,nt,2%,nt,nt,i
CC(C)c1cc(CN2C(C)COCC2C)cc(C(C)C)c1O (stereo not given),16µM*,2%,?,-6%,-3%,?
Cc1ccc(N2CCN(C(=O)CNS(=O)(=O)c3ccc(Br)s3)CC2C)cc1 (stereo not given),2.3µM*,?,?,-4%,-6%,?
Cc1cccc(C)c1NC(=S)N(C)CCc1ccccn1,i,-1%,-6%,-2%,-2%,i
COc1ccc(NC(=O)CSc2c3c(nc4ccc(Cl)cc24)CCCC3)cc1Cl,nt,nt,-2%,nt,nt,nt
O=C(/C=C/c1ccc2c(c1)OCO2)c1cccs1,nt,nt,i,nt,nt,nt
CN(C)c1ccc(C(CNS(=O)(=O)c2ccc(F)cc2)c2c[nH]c3ccccc23)cc1 (stereo not given),?,21µM*,-3%,-3%,12%,?
CC(C)N1C/C(=C/c2ccsc2)C(=O)/C(=C/c2ccsc2)C1,?,8.2µM*,-9%,-4%,9.2µM*,15µM*
CCC(C)NCCC(=O)Nc1ccc(Cl)c(S(=O)(=O)Nc2ccc(Cl)cc2)c1 (stereo not given),i,13µM*,15%,0%,26%,i
CCC1CCCCN1Cc1nc2c(c(=O)n(C)c(=O)n2C)n1Cc1c(F)cccc1Cl (stereo not given),i,nt,30%,nt,nt,i
CC(=Cc1ccccc1)C(=O)c1ccccc1,i,nt,nt,nt,nt,i
COc1ccc2[nH]c3c(c2c1)CCN1C(=O)C(CC(=O)NCc2ccco2)C[C@H](C(=O)N2CCCCC2)[C@@]31C (stereo not given in full),?,4%,-11%,-4%,18µM*,i
Cc1cc(C)c2c(=O)c3c(oc2c1)C(=O)N(Cc1ccc(F)cc1)C3c1cccc(O)c1 (stereo not given),?,nt,-17%,nt,nt,?
CCOC(=O)c1c2c(c(=S)n(-c3ccccc3)c1N)CCC2,21µM*,?,-41%,1%,?,i
Cc1nc2cc(-c3cccc(F)c3)nn2c(C)c1CCC(=O)Nc1ccccc1C(N)=O,i,nt,-6%,nt,nt,i
O=C(Nc1nc(-c2ccccc2)cs1)c1ccc2c(=O)n3c(nc2c1)CCCCC3,?,18µM*,11%,0%,-7%,?
Cc1cc(/C=N/n2cnnc2)c(C)n1-c1ccc(OCc2ccc(Cl)cc2Cl)cc1,5.2µM*,1.5µM*,-52%,-2%,14%,7.3µM*
N#Cc1c(-c2ccccc2)cc2nc3ccccc3n2c1N,i,12µM*,8%,-3%,5%,i
SMILES,KB-V1 MDR tox,MCF10A rereplic,RGS4 inh,TSG101-PTAP inh,SW480 rerep,KB-3-1 cytotox
Cc1cc(S(=O)(=O)C(CNC(=O)COc2ccc(Cl)cc2)c2cccs2)ccc1F (stereo not given),nt,nt,8%,nt,nt,nt
COc1ccc2nc(SCCOC(=O)Nc3ccc(Cl)cc3)nc(C)c2c1,15µM*,?,-11%,-3%,-105%,?
Cc1cc(C)nc(NC2=NCC(=O)N2c2cccc(Cl)c2)n1,21µM*,16%,-5%,-5%,-4%,i
COc1ccc(NC(=O)C(C)Sc2cc(-c3ccccc3)nc(C)n2)cc1Cl (stereo not given),nt,nt,-15%,nt,nt,nt
Cc1ccc(CCNC(=O)CCN2N=C(c3ccc(C)cc3)CCC2=O)cc1,nt,nt,21%,nt,nt,nt
COc1cc(OC)c(/C=C/c2ccncn2)c(OC)c1,i,nt,nt,nt,nt,?
COCCNC(=O)c1cc(-c2ccc(-c3ccccc3)cc2)nc2ccccc12,i,?,-2%,-3%,?,21µM*
CC(=O)N(NC(=O)c1ccccc1Cl)C1CC(=O)N(c2ccc(C)cc2)C1=O (stereo not given),i,16µM*,18%,-3%,18%,i
CCC(=O)NCCNc1nc2cc(C)c(C)cc2cc1C#N,i,0%,-1%,-9%,-1%,i
Cn1nnnc1SCC(=O)N1c2ccccc2Sc2ccccc21,i,3%,-7%,-5%,-3%,i
COc1cc(/C=C2/SC(=Nc3ccc(O)cc3)NC2=O)ccc1O,?,5.2µM*,5%[11.4 µM],10%,4.6µM*,9.2µM*
COC1CCCN(C(=O)c2ccc3oc(Cc4ccc(Cl)cc4)nc3c2)C1 (stereo not given),2.6µM*,9%,-23%,-1%,-5%,i
O=C(Nc1cc(Sc2ccccn2)cc([N+](=O)[O-])c1)c1ccc(Cl)cc1,?,?,8%,-5%,-3%,21µM*
CCC(CC)C(=O)Nc1cc(-c2cccc(C)c2)nn1-c1ccccc1,i,nt,6%,nt,nt,i
COc1ccc(N2CCN(C(=O)Cc3ncc(C(F)(F)F)cc3Cl)CC2)cc1,21µM*,3%,-5%,-4%,5%,i
O=C(Nc1ccccc1Cl)c1ccc2c(=O)n3c(nc2c1)CCC3,i,6%,0%,2%,-5%,i
CCc1nc(Cl)c(C#N)c2c1CSC(C)(C)C2,i,0%,20%,-7%,?,i
COC(=O)c1ccccc1NC(=O)CSc1nc2cccnc2n1C,i,-3%,25%,-5%,11%,i
CC(=O)OCC1O[C@@H](O[C@@H]2C[C@H]3C(C)(C)[C@H](OC(C)=O)CC[C@]3(C)[C@H]3CC[C@]45C[C@]4(CC[C@H]5[C@@H](C)C[C@@H](O)[C@H](O)C(C)(C)O)[C@@]32C)[C@H](O)[C@@H](O)[C@@H]1O (stereo not given in full),nt,7.3µM*,nt,nt,21µM*,nt
O=C(Nc1ccc(-n2nncc2-c2ccco2)cc1)c1cccc(F)c1,16µM*,?,-4%,-12%,-1%,i
